Results as given in PubChem BioAssay (NCI).
Compounds without any hit were thinned out: in the full panel of roughly 83,000, 20% have a hit.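 Plates (96-well) were seeded with cells, treated with compound at one concentration, and incubated for 48 hours before percent growth was determined.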 A number with no mark means an inactive call. Active and inactive are the calls of the source. The calls were made as follows: active = growth percent below 10; inactive = the rest.

Columns and labels:
Test in all cases: NCI-60 one-dose screen, 48 h (100 = growth as untreated, 0 = no growth, -100 = all killed)
Details in all cases: 10 µM unless noted
[1] = test system: SR leukemia
[2] = test system: RPMI-8226 leukemia
[3] = test system: OVCAR-8 ovarian
[4] = test system: OVCAR-5 ovarian
[5] = test system: OVCAR-4 ovarian
[6] = test system: SK-OV-3 ovarian
[7] = test system: IGROV1 ovarian
[8] = test system: OVCAR-3 ovarian
[9] = test system: HS 578T breast
[10] = test system: NCI/ADR-RES ovarian
[11] = test system: T-47D breast
[12] = test system: BT-549 breast
[13] = test system: MDA-MB-435 melanoma
[14] = test system: SW-620 colon
[15] = test system: MCF7 breast
[16] = test system: HCT-116 colon
[17] = test system: HCC-2998 colon
[18] = test system: KM12 colon

| SMILES | growth [1] | growth [2] | growth [3] [%] | growth [4] [%] | growth [5] [%] | growth [6] [%] | growth [7] [%] | growth [8] | growth [9] [%] | growth [10] [%] | growth [11] | growth [12] [%] | growth [13] | growth [14] | growth [15] | growth [16] | growth [17] | growth [18] |
| --- | --- | --- | --- | --- | --- | --- | --- | --- | --- | --- | --- | --- | --- | --- | --- | --- | --- | --- |
| N#Cc1nn(-c2cc(=O)[nH]c3ccc(Br)cc23)c(N)c1C#N | -14.2% (active) | -29.7% (active) | 96 | 103 | 81.6 | 69.1 | 90.5 | 103% | 88.6 | 102 | 56.1% | 85.1 | 95.5% | 83.5% | 104% | 85.7% | 78.5% | 109% |
| Cc1c2ccccc2nc2cc3c(cc12)[C@H]1CC[C@]2(C)C(=O)CC[C@H]2[C@@H]1CC3 | 92.9% | 79.5% | 92.5 | 97.6 | 95.8 | 124 | 101 | 104% | 86.3 | 103 | 103% | 96 | 95.6% | 99.8% | 115% | 90.2% | 109% | 95.4% |
| COc1ccc(OC)c(Nc2nnc(-c3cc(OC)c(OC)c(OC)c3)o2)c1 | 89.6% | 95.2% | 104 | 105 | 99.3 | 104 | 98.5 | 112% | 107 | 94.4 | 82.2% | 88.8 | 102% | 108% | 105% | 103% | 103% | 94.6% |
| O=S(=O)(NCCNc1nccc(-c2c(-c3ccc(F)c(O)c3)nc3sccn23)n1)c1ccc(Cl)cc1 | 9.79% (active) | -11.1% (active) | 22.3 | 93.1 | 32.5 | 39.3 | 30.3 | 45.4% | 31.4 | 28.5 | 2.76% (active) | 29.9 | 3.65% (active) | 52.3% | 13.5% | 16.7% | 59.6% | 12.6% |
| CNCCCNc1nc2ccccc2c2c(=O)c3cc(Cl)ccc3sc12 | -39.9% (active) | -25.3% (active) | 24.5 | 47.1 | 63.6 | 84.4 | 33.2 | 9.78% (active) | 59.9 | 44.3 | 48.5% | 92.4 | -18.5% (active) | -87% (active) | -77.3% (active) | -92.1% (active) | -89.8% (active) | -24.6% (active) |
| COc1cc(O)c2c(=O)c3c(CC=C(C)C)cc(OC)c(O)c3oc2c1 | 24.7% | 29.8% | 26.4 | 51.2 | 52.5 | 17 | 41.7 | 1.93% (active) | 36.1 | 16.1 | 45.9% | 33.2 | -3.84% (active) | 26.3% | 23% | 11.8% | 53.4% | 23.2% |
| Cc1ccc(S(=O)(=O)N2CCCN(c3nc(-c4ccccc4)nc4nc(-c5ccccc5)oc34)CC2)cc1 | 92.2% | 89.6% | 95.4 | 105 | 103 | 107 | 90.2 | 114% | 103 | 102 | 90.8% | 117 | 104% | 111% | 93.4% | 104% | 107% | 109% |
| COc1ccc(-c2nc3c(c(-c4ccc(Cl)cc4)nn3-c3ccccc3)c(-c3ccccc3)c2C#N)cc1 | 114% | 106% | 100 | 103 | 116 | 122 | 111 | 111% | 114 | 108 | 94.3% | 106 | 105% | 104% | 96% | 101% | 115% | 98.5% |
